The values below come from PubChem BioAssay AID485313 (National Center for Advancing Translational Sciences (NCATS), 2010).

In all, about 320,000 compounds went through this assay and about 7,600 (2.4%) were called active. Entries that show only a call come without a potency. Inconclusive results (about 3%) are left out. This is one part of a sample in which actives are shown more often than they occur. Calls come from the whole dose curve; as a rule, active = well fitted activation curve with a large enough effect; inconclusive = small, poorly fitted or top-dose-only effect; inactive = no such curve, though single readings can be large or run the other way.
Potency is the fitted concentration of half-maximal effect.

The nature of the test: qHTS Assay for NPC1 Promoter Activators.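 For activation: reporter is driven by a mutant NPC1 promoter.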 Note: nearly all actives have a fitted effect of over 60% in size. As to conditions: Huh7 NPC1 promoter luciferase reporter, 24 h; series mostly up to 9.22 µM. The gist of the method:
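Huh7 cells stably carrying NPC1 promoter–luciferase, plated in Opti-MEM with 10% FBS for 2 h, were exposed to compound in DMSO for 24 h at 37 °C; luciferase reagent was added for 10 min and luminescence read.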
On the technique in general: Quantitative high-throughput screening tests each substance at several concentrations.
As to `O=C(CSc1ccccc1)Nc1cccc(S(=O)(=O)N2CCOCC2)c1`, the Potency entry is “inactive”. The result for `Cc1ccc(OC(=O)c2c(C)nn(-c3ccccc3)c2C)cc1` reads 2.82 µM (active); that for `O=C(OCC(=O)N1CCOCC1)c1ccc2ccccc2c1`, “inactive”; that for `CCN(CC)C(CNC(=O)CSc1nnnn1-c1cccc(F)c1)c1ccco1` (stereo unspecified), “inactive”.

As to `Cc1ccc(NS(=O)(=O)c2ccc(F)cc2)nc1`, the Potency entry is “inactive”. On to `Cc1ccc(OCCOc2cccc(/C=N/NC(N)=O)c2)cc1`, for which the Potency is 2.82 µM (active). Consider `CC(C)(C)OC(=O)NCCCCCNC(=O)c1nc[nH]c1C(=O)NCc1ccccc1`, for which the Potency entry was “inactive”. The same measure for `Cc1cccnc1CC(C)NC(=O)c1cc(COc2cncc(Cl)c2)on1` (stereo unspecified): “inactive”; for `CCS(=O)(=O)n1nc(-c2ccccc2)nc1SCc1ccccc1`: 3.55 µM (active); for `CN(Cc1cccnc1)C(=O)c1cc(COc2ccc3ncccc3c2)on1`: “inactive”. The same measure for `Cc1ccccc1Nc1nc(N)nc(CSc2nnc3ccccn23)n1`: “inactive”. The same measure for `Nc1ccc(N=Nc2ccccc2Cl)c(N)n1`: 3.16 µM (active). In the case of `COc1ccccc1/C=C/C(=O)OCC(=O)NC1CCCCCC1`, the Potency entry is “inactive”. `Cc1cccc(-n2ncc(Cl)c(Cl)c2=O)c1`: the Potency result is “inactive”. For `Cn1c(N)c(C(=O)COC(=O)COc2ccc(Cl)cc2)c(=O)n(C)c1=O`, the Potency result was “inactive”. `O=C(OCC(=O)N1CCN(C(=O)c2ccco2)CC1)c1ccc(Cl)c(Cl)c1`: the Potency result is “inactive”. Consider `CCOC(=O)N1CCN(Cc2nc(N)nc(Nc3ccc(C)cc3)n2)CC1`, for which the Potency result is “inactive”. The result for `O=[N+]([O-])c1ccc2nc(-c3ccccn3)[nH]c2c1` reads 1.58 µM (active); that for `O=C(Nc1ccccc1Cl)O/N=C(/c1ccccc1)c1ccccn1`, “inactive”. Take `Cc1cc(N2CCOCC2)nc(-c2ccc(Br)cc2)n1`: the Potency entry was “inactive”. In the case of `Cc1ccc(Nc2nc(N)nc(CSc3nnc(C)s3)n2)cc1`, the Potency was 2.51 µM (active).

Regarding `COc1ccc2c(c1OC)C(=O)N(c1ncn[nH]1)C2`, the Potency result was “inactive”.

As for `O=C(N/N=C/c1ccc2c(c1)OCO2)C(=O)N1CCCC1`, the Potency entry was “inactive”. The same measure for `O=C(/C=C(O)/C=C/c1ccc(O)cc1)/C=C/c1ccc(O)cc1`: “inactive”. Regarding `O=C(NNc1ncnc2c1cnn2-c1ccccc1)c1ccco1`, the Potency entry was “inactive”.

`Cc1cccc(NC(=O)c2ccc3ccccc3n2)n1`: the Potency was 3.16 µM (active).

`Cc1ccccc1C(=O)NC(=S)Nc1ccc(N2CCN(C(=O)c3ccccc3)CC2)cc1`: the Potency entry is “inactive”.

Turning to `CC(C)C(=O)Nc1ccc2oc(=O)ccc2c1`, the Potency entry was “inactive”. The same measure for `CCOC(=O)c1ccccc1NC(=O)COC(=O)C(Cc1c[nH]c2ccccc12)NC(C)=O` (stereo unspecified): “inactive”. As for `O=C(CSc1nnc(-c2ccco2)n1CC1CCCO1)c1ccccc1` (stereo unspecified), the Potency result was “inactive”. As to `Brc1ccc2nc(N3CCCC3)sc2c1`, the Potency was 2 µM (active). Regarding `NC(=O)NC(CC(=O)NNC(=O)c1ccccn1)c1ccc(Cl)cc1` (stereo unspecified), the Potency result was “inactive”. Turning to `O=C(Nc1ccccc1F)c1ccc2c(c1)OCO2`, the Potency was 3.98 µM (active). In the case of `CC1(C(=O)OCC(=O)Nc2ncc(Cl)cc2Cl)CC1(Cl)Cl` (stereo unspecified), the Potency result is “inactive”. The same measure for `Cc1nc(Cl)cc(N/N=C/c2ccccc2)n1`: “inactive”.

As to `COc1ccc2[nH]c(C(=O)Nc3ccccc3Cl)cc2c1`, the Potency entry was “inactive”. The same measure for `Cc1cc(C)cc(NS(=O)(=O)c2ccc(F)cc2)c1`: “inactive”. With `O=C(NCCN1CCOCC1)c1cccc(S(=O)(=O)Nc2ccc(F)cc2)c1`, the Potency entry is “inactive”. Regarding `O=C(COC(=O)c1ncc(Cl)c(Cl)c1Cl)NCc1ccccc1`, the Potency result was “inactive”. Regarding `COc1ccc(OCCNC(=O)c2cc(C3CC3)nc3c2cnn3C(C)C)cc1`, the Potency entry is “inactive”. The same measure for `O=C(CCc1ccccc1)Nc1cccc(-c2nnc(-c3ccco3)o2)c1`: “inactive”; for `CCCC(NC(=O)c1ccco1)c1nc2ccccc2[nH]1` (stereo unspecified): “inactive”. For `CCc1cc(C(=O)Nc2nnc(C3CC3)s2)sc1C`, the Potency result is “inactive”. Take `Cc1ccc2cc3cc(C(=O)N4CCCCCC4)oc3nc2c1`: the Potency was 1.12 µM (active).

Regarding `Cc1ccc(/C=C/C(=O)OCC(=O)Nc2cccnc2Cl)cc1`, the Potency entry was “inactive”. The same measure for `C/C(=N/NC(=O)C1COc2ccccc2O1)c1ccco1` (stereo unspecified): “inactive”; for `O=C(Nc1ccc(Br)cn1)c1ccc([N+](=O)[O-])cc1Cl`: 2 µM (active).

Regarding `COc1ccc(C(=O)NC2=NCCS2)c(OC)c1`, the Potency was 0.891 µM (active). The same measure for `Cc1ccc2[nH]cc(CCCN3C(=O)c4ccccc4C3=O)c2c1`: “inactive”; for `CCN(CC)S(=O)(=O)c1ccc(C)c(NC(=O)COc2ccc(Br)cc2Cl)c1`: “inactive”; for `CC(=O)c1sc(NC(=O)CCCOc2ccccc2C)nc1C`: “inactive”. The same measure for `N#Cc1c(NC(=O)CCCl)sc2c1CCCCC2`: “inactive”; for `Cc1ccc(S(=O)(=O)N(C)C)cc1NC(=O)C(C)OC(=O)c1ccc2ccccc2n1` (stereo unspecified): “inactive”; for `COc1ccc(-c2c(-c3cc(OC)cc(OC)c3)n(C)c3ccc(-c4ccn[nH]4)cc23)cc1`: “inactive”.

As for `CC(C)C(=O)Nc1ccc2c(c1)oc1ccccc12`, the Potency is 3.55 µM (active). Take `CCCC(=O)N1c2ccc(-c3csc(N)n3)cc2CC1C` (stereo unspecified): the Potency is 2.82 µM (active). The same measure for `O=C(NNC(=O)c1cccc(S(=O)(=O)Nc2ccc(Cl)cc2)c1)c1ccc(=O)[nH]c1`: “inactive”.

Consider `Nc1c(C(=O)Nc2ccc3c(c2)OCCO3)nnn1Cc1ccccc1`, for which the Potency was 3.16 µM (active). Turning to `COc1ccc2ccn(C)c2c1`, the Potency result is “inactive”. The same measure for `Cc1cccc(S(=O)(=O)CC(=O)Nc2nc(-c3ccccc3)cs2)c1`: “inactive”.

Turning to `COc1ccc(S(=O)(=O)N(C)C)cc1NC(=O)CSc1ncccn1`, the Potency entry is “inactive”. As to `CN(Cc1cccs1)C(=O)CN1C(=O)c2ccccc2S1(=O)=O`, the Potency entry is “inactive”. Consider `O=C(CN1CCCSc2ccccc21)N1CCN(S(=O)(=O)c2cccc(F)c2)CC1`, for which the Potency result was “inactive”. The result for `Cc1sc2ncnc(SCC(=O)Nc3ccc(CN4CCCC4)cc3)c2c1C` reads “inactive”.

With `Cc1cccc(C)c1NC(=O)CSc1nc2c([nH]1)c(=O)n(C)c(=O)n2C`, the Potency result is “inactive”.

Consider `CC1(C)CN(c2ccc(-c3ccnc4ncnn34)cc2)C1=O`, for which the Potency result is “inactive”. The result for `O=C(CSc1nc2ccccc2c(=O)n1-c1ccc(F)cc1)NC1CC1` reads “inactive”; that for `CN(C(=O)COc1ncnc2c1cnn2-c1ccccc1)C1CCCCC1`, “inactive”. Regarding `O=S(=O)(c1ccc(Br)cc1)n1ccc2ccccc21`, the Potency entry is “inactive”. Consider `N#Cc1ccc(OCC(=O)NC(=O)NC2CCS(=O)(=O)C2)cc1` (stereo unspecified), for which the Potency entry is “inactive”. As to `O=C(CCNS(=O)(=O)c1ccccc1)NCCSc1ccc(Br)cc1`, the Potency entry was “inactive”.
